Results filed as inconclusive are left out. A number with no mark means an inactive call. Calls come from the whole dose curve; as a rule, active = well fitted inhibition curve with a large enough effect; inconclusive = small, poorly fitted or top-dose-only effect; inactive = no such curve, though single readings can be large or run the other way.
Each compound was assayed against Retinaldehyde dehydrogenase 3 (Homo sapiens) (UniProt P47895) (assay: qHTS for Inhibitors of the Aldehyde Dehydrogenase Family (ALDH1A3) Primary screen (AID 2061315;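 note: plate controls were DMSO vehicle for no effect and reference inhibitor for full effect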)). Details: ALDH inhibition qHTS; series mostly up to 56 µM; activity change, negative = inhibition: at the top concentration.
For `O=C(O)C[C@H](O)C[C@H](O)/C=C/c1c(C2CC2)nc2ccccc2c1-c1ccc(F)cc1`, the “activity change, negative = inhibition” value was 18.5%. `NCC(=O)Nc1ccc(-n2nc(C(F)(F)F)cc2-c2ccc3c(ccc4ccccc43)c2)cc1` was tested, and the “activity change, negative = inhibition” value was 1.29%. For `CCc1nc(-c2cccc(C)c2)c(-c2ccnc(NC(=O)c3ccccc3)c2)s1`, the “activity change, negative = inhibition” value was 1.66%. For `COc1cc2c(NC3CCN(CC4CCCCC4)CC3)nc(N3CCCN(C(C)C)CC3)nc2cc1OCCCN1CCCCC1`, the “activity change, negative = inhibition” value was 6.01%. With `CC(C)N(CCCNC(=O)Nc1ccc(C(C)(C)C)cc1)C[C@H]1O[C@@H](n2ccc3c(N)ncnc32)[C@H](O)[C@@H]1O` the “activity change, negative = inhibition” value was 6.41%. In the case of `Cc1cnc(Nc2cccc(CN3CCOCC3)c2)nc1Nc1cccc(S(=O)(=O)NC(C)(C)C)c1`, the “activity change, negative = inhibition” value is reported as 0.838%. `C[C@@]1(c2cc(-c3cncnc3)c(F)cc2F)CCSC(N)=N1` was tested, and the “activity change, negative = inhibition” value was 23.5% [at 28 µM]. In the case of `CCN(CCO)CCCC(C)Nc1ccnc2cc(Cl)ccc12` (centres undefined), the activity change, negative = inhibition is reported as 5.26% [at 5.59 µM]. For `CC(C)N(CCCNC(=O)Nc1ccc(C(C)(C)C)cc1)C[C@H]1O[C@@H](n2cc(Br)c3c(N)ncnc32)[C@H](O)[C@@H]1O`, the “activity change, negative = inhibition” value was 6.37%. In the case of `CCCCOc1nc(N)c2c(n1)N(Cc1cccc(CN3CCCC3)c1)CC(=O)N2`, the “activity change, negative = inhibition” value is reported as -0.765%. For `Nc1ncnc2c1c(-c1cccc(OCc3ccccc3)c1)cn2C1CC(CN2CCC2)C1` (centres undefined), the “activity change, negative = inhibition” value was 56.7%. With `Cc1nc(C(=O)NCC(=O)O)c(O)c2ccc(Oc3ccccc3)cc12` the “activity change, negative = inhibition” value was 26.2%. With `OCCn1cc(-c2cnc3nnn(Cc4ccc5ncccc5c4)c3n2)cn1` the “activity change, negative = inhibition” value was 9.62%. `COc1cc(C)c(Sc2cnc(NC(=O)c3ccc(CNC(C)C(C)C)cc3)s2)cc1C(=O)N1CCN(C(C)=O)CC1` (centres undefined) was tested, and the “activity change, negative = inhibition” value was 11.2%.
